In PubChem BioAssay (EPA / NIEHS) one finds outcome and AC50 data, which are given here for 40 molecules.

Activity calls are given as the source filed them. The calls were made as follows: active = hit-call score of the fitted dose curve at least 0.9, where 1 is the maximum; inactive = score below 0.9.

Sequence of Cellular tumor antigen p53 (Homo sapiens) (P04637 whole entry, looked up): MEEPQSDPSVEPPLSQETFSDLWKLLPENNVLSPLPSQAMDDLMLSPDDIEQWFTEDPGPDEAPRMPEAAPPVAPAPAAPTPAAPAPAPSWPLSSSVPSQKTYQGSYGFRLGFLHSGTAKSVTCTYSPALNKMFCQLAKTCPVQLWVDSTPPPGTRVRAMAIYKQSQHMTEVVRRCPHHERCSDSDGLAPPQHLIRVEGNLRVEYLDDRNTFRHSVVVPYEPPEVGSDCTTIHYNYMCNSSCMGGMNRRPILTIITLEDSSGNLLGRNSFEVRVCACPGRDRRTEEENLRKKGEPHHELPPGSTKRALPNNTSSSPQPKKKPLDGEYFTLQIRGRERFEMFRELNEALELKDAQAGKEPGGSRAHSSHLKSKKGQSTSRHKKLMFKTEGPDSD

The assay has as its target Cellular tumor antigen p53 (Homo sapiens) (UniProt P04637). The experiment in a line: ATG_p53_CIS: Attagene CIS-FACTORIAL HepG2 Assay for human p53 Transcription Factor (AID 2282994). The settings on record: HepG2 p53 cis-element reporter, Attagene mRNA; actives raise or lower the signal. On the procedure: ATG_CIS is a cell-based, multiplexed-readout assay that uses HepG2, a human liver cell line, with measurements taken at 24 hours after chemical dosing in a 24-well plate.ATG_p53_CIS is one of 52 assay component(s) measured or calculated from the ATG_CIS assay. It is designed to make measurements of mRNA induction, a form of inducible reporter, as detected with fluorescence intensity signals by Reverse transcription polymerase chain reaction (RT-PCR) and Capillary electrophoresis technology.Data from the assay component ATG_p53_CIS was analyzed into 1 assay endpoint. This assay endpoint, ATG_p53_CIS, was analyzed with bidirectional fitting relative to DMSO as the negative control and baseline of activity. Using a type of inducible reporter, measures of mRNA for gain or loss-of-signal activity can be used to understand the reporter gene at the transcription factor-level as they relate to the gene TP53. Furthermore, this assay endpoint can be referred to as a primary readout, because this assay has produced multiple assay endpoints where this one serves a reporter gene function. To generalize the intended target to other relatable targets, this assay endpoint is annotated to the dna binding intended target family, where the subfamily is tumor suppressor.
Human liver HepG2 cells are transiently transfected with multiple reporter transcription units (MRTUs) in 6-well plates using FuGene 6 reagent (Roche; 3 ml FuGene/1 mg DNA). The MRTU constructs are regulated by a cis-regulating element (promoter). […] A major difference between the CIS and TRANS system is that in CIS activities of endogenous TFs are measured, whereas the TRANS assay evaluates changes in activities of exogenous, chimeric NR-Gal4 proteins. […] At the end of 24 hour incubation, total RNA was isolated using TriZol reagent (Invitrogen). The isolated RNA is then reverse-transcribed using oligo(dT) primer and Mo-MLV reverse transcriptase (Invitrogen) with DNAse I (Ambion) treatment for 30 min. The one-tenth of the produced cDNA was amplified by PCR using Taq DNA polymerase (Invitrogen) and two reporter sequence-specific primers. The PCR products were fluorescently labeled by primer extension with 6-arboxyfluorescein (6-FAM) 5'-labeled reporter sequence-specific primer (2 min at 95 C, 20 s at 68 C and 10 min at 72 C) and these products were digested with 5U of HpaI (New England Biolabs) for 2h at 37 C. The fragments were purified using Qiaquick PCR columns (Qiagen), analyzed on an ABI 3130xL genetic analyzer (Applied Biosystems) with peak positions identified by using a set of X-rhodamine (ROX)-labeled MapMarker1000 molecular weight standards (BioVentures). The raw capillary electrophoresis data was processed using Attagraph software (Attagene).
`NC(=O)c1ccccc1O`: the molecule was called inactive.
Same read-out and setting: the entry for `[Cl][Nd]([Cl])[Cl]` is “inactive”.
`CCOC(=O)Cc1cccc2ccccc12`: the molecule was called inactive.
In the case of `CN(C)c1ccc(C(=N)c2ccc(N(C)C)cc2)cc1`, the AC50 is 29.4 µM (active).
On to `CCCCC(CC)CCC(CC(C)C)OS(=O)(=O)O` (stereo not given), for which the result was inactive.
Same read-out and setting: the entry for `O=C1CCCCCN1SSN1CCCCCC1=O` is “inactive”.
Turning to `CCCCCCCCCCC=CC#N`, the outcome was inactive.
On to `CCCNC(=O)NS(=O)(=O)c1ccc(Cl)cc1`, for which the result was inactive.
The same measure, in the same setting: the entry for `CC(=O)CC(N)=O` is “inactive”.
On to `CN(C)CCCN(C)C`, for which the call was inactive.
Turning to `NC(=O)OCC(COC(N)=O)c1ccccc1`, the molecule was classed as inactive.
For the molecule `COC(=O)/C=C/C(C)=C\C=C\C(C)=C\C=C\C=C(C)\C=C\C=C(C)\C=C\C(=O)O`, the outcome was inactive.
The same measure, in the same setting: the entry for `CCOC(=O)CC` is “inactive”; for `CC1OC1C1CCC2(C)OC2C1` (stereo not given) it is “inactive”; for `O=C(OCC1CCC2OC2C1)C1CCC2OC2C1` (stereo not given) it is “inactive”.
As for `CCCCCCCCO[C@@H]1O[C@H](CO)[C@@H](O)[C@H](O)[C@H]1O`, the call was inactive.
As to `CC=CC(F)(F)C(F)(F)C(F)(F)F`, the molecule was classed as inactive.
Same read-out and setting: the entry for `COC(=O)c1sccc1S(N)(=O)=O` is “inactive”; for `CC1(C)O[C@@H]2C[C@H]3[C@@H]4C[C@H](F)C5=CC(=O)CC[C@]5(C)[C@H]4[C@@H](O)C[C@]3(C)[C@]2(C(=O)CO)O1` it is “inactive”; for `Cc1cc(C)c(C)c(O)c1` it is “inactive”.
Regarding `COc1c2ccoc2cc2oc(=O)ccc12`, the outcome was inactive.
On to `C=CC(=O)OCCOC(=O)C=C`, for which the AC50 was 48 µM (active).
As for `NC(CO)(CO)CO`, the outcome was inactive.
The same measure, in the same setting: the entry for `O=CN1CCCCC1` is “inactive”; for `CC(C)(C)c1n[nH]c(=O)n(N)c1=O` it is “inactive”.
The same measure, in the same setting: the entry for `O=C1CCCC(=O)O1` is “inactive”; for `O=CC1CC1` it is “inactive”.
Still for that read-out and setting: the entry for `CC1=NN(c2cc(S(=O)(=O)O)ccc2Cl)C(=O)C1N=Nc1ccccc1` (stereo not given) is “inactive”.
As for `CC(C)CCCCCOC(=O)CCS`, the result was inactive.
Same read-out and setting: the entry for `CCc1ccc2c(c1)C(=O)c1ccccc1C2=O` is “inactive”.
Take `O=[N+]([O-])C1(Br)COCOC1`: the AC50 is 53.8 µM (active).
`COCC(C)N` (stereo not given): the molecule was called inactive.
Turning to `CCCCCCCCCCCCCCCC[n+]1ccccc1`, the concentration at half-maximal activity (AC50) was 20.4 µM (active).
As to `CC(C)CCCC(C)CC=O` (stereo not given), the outcome was inactive.
Still for that read-out and setting: the entry for `CC(C)=CCC/C(C)=C\C#N` is “inactive”; for `CCCCCCCCCCCCCCCCCC#N` it is “inactive”; for `C1=Cc2ccccc2C1` it is “inactive”.
Same read-out and setting: the entry for `CC(C)C1=CC2=CC[C@@H]3[C@](C)(CCC[C@@]3(C)C(=O)O)[C@H]2CC1` is “inactive”; for `O=C(O)c1ccccc1Nc1cccc(C(F)(F)F)c1` it is “inactive”.
Turning to `CCOCC(=O)O`, the molecule was classed as inactive.

The term AC50 denotes the concentration at which the activity in the assay is half-maximal.
